Hits are enriched below; roughly 1.8% of the tested compounds scored in any of these assays.
MEP2 TOR yeast = alters MEP2-GFP fluorescence in TOR pathway yeast screen. actives 0.51% (n = 330,000). AID 2016. S. cerevisiae MEP2-GFP strain, flow cytometry GFP, 3 h; 100% = DMSO control level. GFP response vs DMSO, % at 10 µM;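 active means GFP response versus DMSO above a set limit, roughly screen mean plus 3 SD, cut at about 180% in these data; inconclusive means fewer than 70 cells counted for a yeast strain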;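 further: median GFP fluorescence of the barcode-gated MEP2-GFP cells per well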
Myeloid diff MLP = myeloid differentiation induction | ER-HoxA9 myeloid progenitors, lysozyme-GFP differentiation, flow cytometry | calls only at 10 µM | actives 1% (n = 360,000);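 active means normalized GFP-positive differentiation at or above the plate's own cutoff, the solvent-only control mean plus 3 SD; inconclusive means no clear call, values can overlap the other calls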;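 further: cells exposed to compound for four days before flow analysis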
AGP1 TOR yeast = modulators of TOR pathway AGP1-GFP in S. cerevisiae; S. cerevisiae AGP1-GFP multiplex flow cytometry, 3 h; GFP as percent of DMSO wells; GFP response vs DMSO, % at 10 µM; actives 0.02% (n = 320,000);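 active means GFP response relative to DMSO above a set limit, near screen average plus 3 SD, cut at about 150% in these data; inconclusive means fewer than 70 cells counted for the yeast strain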;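 further: median GFP channel fluorescence of the gated AGP1 strain per well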
CIT2-GFP yeast = yeast TOR pathway CIT2-GFP modulation; GFP response vs DMSO, % at 10 µM; S. cerevisiae CIT2-GFP strain, flow cytometry, 3 h; 100 means same as DMSO wells; actives 0.065% (n = 320,000);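 active means GFP response relative to DMSO above a set limit, near the screen mean plus 3 SD, cut at about 150% in these data; inconclusive means Fewer than 70 cells measured for a yeast strain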;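 further: ratio of well median GFP fluorescence to mean of DMSO wells on the plate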
LAP4-GFP MLPCN = yeast TOR pathway LAP4-GFP modulation | S. cerevisiae LAP4-GFP multiplex, flow cytometry GFP, 3 h; median GFP as percent of DMSO wells | GFP response vs DMSO, % at 10 µM | actives 0.34% (n = 320,000);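 active means GFP response vs DMSO above a set limit, about the screen mean plus 3 SD, cut at about 150% in these data; inconclusive means under 70 cell events counted for the yeast strain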
RPL19A TOR yeast = modulators of TOR pathway RPL19A-GFP in S. cerevisiae; S. cerevisiae RPL19A-GFP strain, flow cytometry, 3 h; stronger effect = lower value; percent response vs DMSO, % at 10 µM; actives 0.3% (n = 330,000);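 active means percent response vs DMSO below 50%; inconclusive means fewer than 70 events counted for the yeast strain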;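 further: median channel GFP fluorescence of the barcoded RPL19A-GFP strain; lower means less RPL19A-GFP as with rapamycin TOR inhibition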
Myeloid diff CP1 = promotes myeloid progenitor differentiation. AID 651706. actives 2% (n = 2,300). calls only. ER-HoxA9 myeloid progenitors, GFP/Mac1 double-positive flow. shares compounds with Myeloid diff MLP;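 active means share of green or green-and-red cells above 9 and 9% in run 1 or 4 and 3% in run 2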
GFP autofluor = compound fluorescence in myeloid differentiation counter-screen | shares compounds with Myeloid diff MLP | ER-HoxA9 myeloid progenitors, no estrogen, GFP autofluorescence flow cytometry; vehicle wells 0%, positive control 100% | fluorescence response, % (test concentration not listed) | actives 7.4% (n = 2,300);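 active means over 5% cells positive for green fluorescent reporter, or over 2% positive for both it and APC stain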
Numbers stand for hits; . = inactive; ? = inconclusive; / = not tested or not shown; + = active, no number; [ ] = another dose, or the depositor's remark.

SMILES	MEP2 TOR yeast	Myeloid diff MLP	AGP1 TOR yeast	CIT2-GFP yeast	LAP4-GFP MLPCN	RPL19A TOR yeast	Myeloid diff CP1	GFP autofluor
O=C(NCc1cccnc1)C1Cc2c(-c3ccc(Cl)cc3)ccnc2O1 (stereo unspecified)	/	+	/	/	/	/	.	.
O=C(NCC1CCN(Cc2ccccc2F)CC1)Nc1cccc(Br)c1	.	.	.	.	.	.	/	/
Cc1ccccc1C(=O)/C(C#N)=N/Nc1c(C)n(C)n(-c2ccccc2)c1=O	.	.	.	.	.	.	/	/
COc1ccccc1S(=O)(=O)NCc1ccc(C(=O)NC(C)c2ccccn2)cc1 (stereo unspecified)	.	.	.	.	.	.	/	/
COc1ccc(-n2c(C)cc(/C=C3\SC(=S)N(Cc4ccco4)C3=O)c2C)cc1	.	+	.	.	.	.	+	.
C=CC[n+]1cccc(-c2cc3ccc(C)cc3[nH]2)c1	.	.	.	.	.	.	.	.
CN(C)CCN(C(=O)c1ccccc1Cl)c1nc2c(Cl)cccc2s1	.	+	.	.	.	.	.	.
O=C(CCSc1nnc2scc(-c3ccccc3)n12)NCc1ccc2c(c1)OCO2	.	.	.	.	.	.	.	.
O=C(NCc1ccccc1)C(c1ccco1)N(C(=O)c1csnn1)C1CC1 (stereo unspecified)	.	.	.	.	.	.	/	/
CN1/C(=C\C(=O)c2cncc(Br)c2)C(C)(C)c2ccccc21	.	+	.	.	.	.	.	20
Cc1cc(C)cc(NC(=S)NCC2CCCO2)c1 (stereo unspecified)	.	.	.	.	.	.	.	.
C=CCN(c1ccccc1OC)S(=O)(=O)c1ccc(Cl)c(C(=O)NCc2ccco2)c1	/	+	/	/	/	/	.	.
CCCn1c(NC(=O)CSCC(=O)Nc2cc(C)on2)nc2ccccc21	.	.	.	.	.	.	/	/
CN(C(=O)c1ccc(NC(=O)C2CCN(C(=O)OC(C)(C)C)CC2)cc1)C1CC1	.	.	.	.	.	.	/	/
CC(=O)c1ccc(OC(=O)c2nc(-c3ccccc3)oc2C)cc1	.	.	.	.	.	.	/	/
CCOc1ccc(CN2C(=O)c3ccccc3C2=O)cc1C(=O)NC1CC(C)(C)NC(C)(C)C1	.	.	.	.	.	.	.	97.9
CCC(NC(=O)c1cc(COc2c(F)cccc2F)on1)c1ccncc1 (stereo unspecified)	.	.	.	.	.	.	/	/
CS(=O)(=O)N1CCN(c2ccc(C(=O)NC34CC5CC(CC(C5)C3)C4)cc2[N+](=O)[O-])CC1	.	.	.	.	.	.	/	/
CCN1CCN(c2ccc(S(=O)(=O)N3CCCCC3)cc2NC(=O)/C=C/c2ccc(OC(F)F)cc2)CC1	.	.	.	.	.	.	.	.
Cc1cc(Cl)cc(Br)c1OCCCCn1cncn1	.	+	.	.	.	.	.	.
Cc1nc(NCCO)c(C#N)c2c1COC(C)(C)C2	.	+	.	.	.	.	.	.
COCCn1c(=N)c(C(=O)NCCc2ccccc2)cc2c(=O)n3cccc(C)c3nc21	.	.	.	.	.	.	/	/
CCCNS(=O)(=O)c1ccc(CCC(=O)NCc2ccc3c(c2)OCO3)cc1	.	.	.	.	.	.	/	/
CC1CCCN(c2sc(S(C)(=O)=O)nc2S(=O)(=O)c2ccc(Cl)cc2)C1 (stereo unspecified)	.	.	.	.	.	.	/	/
O=C(O)CC(C(=O)O)N1C(=O)/C(=C/c2ccc(-c3nc4ccccc4s3)o2)SC1=S (stereo unspecified)	.	.	.	.	.	.	/	/
SMILES	MEP2 TOR yeast	Myeloid diff MLP	AGP1 TOR yeast	CIT2-GFP yeast	LAP4-GFP MLPCN	RPL19A TOR yeast	Myeloid diff CP1	GFP autofluor
O=[N+]([O-])c1ccc(O)c(/C=N/Nc2ncnc3c2cnn3-c2ccccc2)c1	.	?	.	.	.	.	/	/
Cc1c(N)cc(N)cc1C(=O)O	.	.	.	.	.	.	/	/
CN1/C(=C\C(=O)c2cccnc2)C(C)(C)c2ccccc21	.	.	.	.	.	.	/	/
CNC(=O)CN(c1ccc2c(c1)OCCO2)S(C)(=O)=O	.	.	.	.	.	.	/	/
CC(=O)NC1=NN(C(C)=O)C(C)(CS(=O)(=O)c2ccc(C)c(C)c2)S1 (stereo unspecified)	.	.	.	.	.	.	/	/
Nc1nc(C(=O)N2CCOCC2)nn1S(=O)(=O)c1ccccc1	.	.	.	.	.	.	/	/
CSc1nnc(-c2ccccc2)o1	.	.	.	.	.	.	/	/
NNC(=O)COc1ccc(-c2nccc(-c3ccc(F)cc3)n2)cc1	.	.	.	.	.	.	.	.
Cc1ccc(NC(=S)N/N=C/c2ccc(OCCC(C)C)cc2)c(C)c1	.	.	.	.	.	.	/	/
CCC(COC)NCc1cn(-c2ccc(OC)cc2)nc1-c1cccc(F)c1 (stereo unspecified)	.	+	.	.	.	.	.	.
CCOc1ccc(NC(=O)COC(=O)Cn2nc(C)c([N+](=O)[O-])c2C)cc1OCC	.	+	.	.	.	.	.	.
CC(C)OC(=O)CC12CN3CN(C1)CC(CC(=O)OC(C)C)(C3)C2=O	.	.	.	.	.	.	/	/
CN(Cc1ccccc1)C(=O)c1cccc(NC(=O)Cc2ccc(NC(=O)C3CCCN(C(=O)CCc4ccccc4)C3)cc2)c1 (stereo unspecified)	/	.	/	/	/	/	/	/
CSc1ccccc1C(=O)NCCOc1cccc(C)c1	.	.	.	.	.	.	/	/
NC(=O)CCC(NS(=O)(=O)c1ccc(Cl)cc1)C(=O)NCc1ccc(Cl)cc1 (stereo unspecified)	.	.	.	.	.	.	/	/
COc1ccc(CCn2c(C)cc(C(=O)CN3C(=O)C(=O)N(Cc4ccco4)C3=O)c2C)cc1	.	+	.	.	.	.	.	.
CON1C(=O)C(=O)N(OC)C(C)(C)C1C (stereo unspecified)	.	.	.	.	.	.	.	.
COC(=O)c1cc(NC(=O)c2cc(C(C)(C)C)nn2Cc2ccc(F)cc2)ccc1N1CCOCC1	.	.	.	.	.	.	/	/
O=C(O)c1cc(N2C(=O)CCC2=O)ccc1NCc1cccnc1	.	.	.	.	.	.	/	/
O=C(C(=O)N1CCCc2ccccc21)N1CCCc2ccccc21	.	.	.	.	.	.	/	/
COc1ccccc1COc1cccn2c(N(C)C(=O)CCC3CCCC3)c(C)nc12	/	+	/	/	/	/	.	.
Cc1cc2nc(/N=C(\N)NC(=O)C(C)C)nc(C)c2cc1C	.	.	.	.	.	.	.	.

Bioassay records: PubChem, NMMLSC
